# Source: PubChem BioAssay (NCATS)
# Active and inactive are the calls of the source. Calls follow the shape of the full dose curve.
# Target: Catechol O-methyltransferase (Homo sapiens) (UniProt P21964)
# Assay: Confirmatory Screen for Target Class Profiling of Small Molecule Inhibitors of Methyltransferases (AID 1745852); as to activity change, negative = inhibition: % is scaled to controls: 0 for no effect and ±100 for the full control effect
# Details: MTase-Glo luminescence, SAH detection, recombinant enzyme; measured here: COMT max response; stronger effect = lower value
# Potency is read from the fitted curve at half-maximal effect.
# Sequence of Catechol O-methyltransferase (Homo sapiens) (P21964 whole entry, looked up): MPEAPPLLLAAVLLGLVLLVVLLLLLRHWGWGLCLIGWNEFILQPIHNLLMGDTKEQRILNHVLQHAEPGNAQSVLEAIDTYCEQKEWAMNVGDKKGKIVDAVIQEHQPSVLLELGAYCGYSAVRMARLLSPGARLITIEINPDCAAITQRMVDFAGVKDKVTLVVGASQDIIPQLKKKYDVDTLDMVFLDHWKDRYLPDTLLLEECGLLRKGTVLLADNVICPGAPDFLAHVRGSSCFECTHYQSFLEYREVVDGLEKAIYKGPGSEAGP
row,SMILES,activity [%]
1,Cc1cc(=O)oc2c(C=O)c(O)ccc12,-6.39
2,C=C1C(=O)O[C@@H]2/C=C(\C)C(=O)/C=C/[C@](C)(O)C[C@@H](OC(=O)C(C)C)[C@@H]12,-80.2
3,CC(=O)OC/C=C(\C)C(CC1C(C)=C(OC(C)=O)C(=O)C2C(C)(C)C(O)CCC12C)OC(C)=O (centres undefined),-67.8
4,COc1cc2nc(N3CCC(N4CCCCC4)CC3)nc(NC3CCCCCC3)c2cc1OC,-39.3
5,COc1ccc(-c2cnc3ccc(NCc4ccc(S(N)(=O)=O)cc4)nn23)cc1OC,-34.5
6,COc1cc2c(cc1O)CC[C@H]1[C@@H]2CC[C@]2(C)[C@H](O)CC[C@@H]12,-76.8
7,CC(C)c1c2cc(-c3ccnc(NC4CCC(NC5CCOCC5)CC4)n3)ccc2nn1C (centres undefined),-27.8
8,CCN(CC)c1ccc2c(O)c(C=Nc3ccc(CC(=O)O)c(-c4c5c(nc6ccccc46)CCC(C(=O)NN)C5)c3)c(=O)oc2c1 (centres undefined),-17
9,Cc1nc([C@](C)(O)CO)sc1-c1cnc(N)c(O[C@H](C)c2cc(F)ccc2-n2nccn2)c1,-59.6
10,CN(C)C/C=C/C(=O)Nc1cccc(C(=O)Nc2ccc(Nc3nccc(-c4cccnc4)n3)cc2)c1,-2.53
11,NC[C@@](O)(c1ccc(Cl)cc1)c1ccc(-c2cn[nH]c2)cc1,1.95

# Target: Guanidinoacetate N-methyltransferase (Homo sapiens) (UniProt Q14353)
# Assay: as above
# Details: MTase-Glo luminescence, SAH detection, recombinant enzyme; activity change, negative = inhibition: at 57.3 µM (top of the series) unless noted; series mostly up to 57.3 µM
SMILES,Potency,"activity change, negative = inhibition"
Cc1cc(=O)oc2c(C=O)c(O)ccc12,17.1 µM (active),
C=C1C(=O)O[C@@H]2/C=C(\C)C(=O)/C=C/[C@](C)(O)C[C@@H](OC(=O)C(C)C)[C@@H]12,,-3.22%
CC(=O)OC/C=C(\C)C(CC1C(C)=C(OC(C)=O)C(=O)C2C(C)(C)C(O)CCC12C)OC(C)=O (centres undefined),,-2.29% [at 29.8 µM]
COc1cc2nc(N3CCC(N4CCCCC4)CC3)nc(NC3CCCCCC3)c2cc1OC,42.9 µM (active),
COc1ccc(-c2cnc3ccc(NCc4ccc(S(N)(=O)=O)cc4)nn23)cc1OC,38.3 µM (active),
COc1cc2c(cc1O)CC[C@H]1[C@@H]2CC[C@]2(C)[C@H](O)CC[C@@H]12,,0.377%
CC(C)c1c2cc(-c3ccnc(NC4CCC(NC5CCOCC5)CC4)n3)ccc2nn1C (centres undefined),38.3 µM (active),
CCN(CC)c1ccc2c(O)c(C=Nc3ccc(CC(=O)O)c(-c4c5c(nc6ccccc46)CCC(C(=O)NN)C5)c3)c(=O)oc2c1 (centres undefined),34.1 µM (active),
Cc1nc([C@](C)(O)CO)sc1-c1cnc(N)c(O[C@H](C)c2cc(F)ccc2-n2nccn2)c1,,-0.524%
CN(C)C/C=C/C(=O)Nc1cccc(C(=O)Nc2ccc(Nc3nccc(-c4cccnc4)n3)cc2)c1,,0.0986%
NC[C@@](O)(c1ccc(Cl)cc1)c1ccc(-c2cn[nH]c2)cc1,,0%

# Target: Nicotinamide N-methyltransferase (Homo sapiens) (UniProt P40261)
# Assay: as above
# Details: MTase-Glo luminescence, SAH detection, recombinant enzyme; measured here: NNMT max response; stronger effect = lower value
# Sequence of Nicotinamide N-methyltransferase (Homo sapiens) (P40261 whole entry, looked up): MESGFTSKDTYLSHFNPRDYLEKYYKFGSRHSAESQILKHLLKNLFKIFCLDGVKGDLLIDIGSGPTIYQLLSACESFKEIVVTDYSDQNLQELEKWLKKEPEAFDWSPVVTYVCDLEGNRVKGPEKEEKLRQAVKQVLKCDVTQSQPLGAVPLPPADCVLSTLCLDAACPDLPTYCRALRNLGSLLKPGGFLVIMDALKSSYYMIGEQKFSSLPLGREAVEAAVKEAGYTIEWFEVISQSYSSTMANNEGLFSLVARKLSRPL
row,SMILES,activity [%]
1,Cc1cc(=O)oc2c(C=O)c(O)ccc12,-24
2,C=C1C(=O)O[C@@H]2/C=C(\C)C(=O)/C=C/[C@](C)(O)C[C@@H](OC(=O)C(C)C)[C@@H]12,-1.46
3,CC(=O)OC/C=C(\C)C(CC1C(C)=C(OC(C)=O)C(=O)C2C(C)(C)C(O)CCC12C)OC(C)=O (centres undefined),-5.45
4,COc1cc2nc(N3CCC(N4CCCCC4)CC3)nc(NC3CCCCCC3)c2cc1OC,-54.7
5,COc1ccc(-c2cnc3ccc(NCc4ccc(S(N)(=O)=O)cc4)nn23)cc1OC,-24.2
6,COc1cc2c(cc1O)CC[C@H]1[C@@H]2CC[C@]2(C)[C@H](O)CC[C@@H]12,-2.72
7,CC(C)c1c2cc(-c3ccnc(NC4CCC(NC5CCOCC5)CC4)n3)ccc2nn1C (centres undefined),-14.6
8,CCN(CC)c1ccc2c(O)c(C=Nc3ccc(CC(=O)O)c(-c4c5c(nc6ccccc46)CCC(C(=O)NN)C5)c3)c(=O)oc2c1 (centres undefined),-14
9,Cc1nc([C@](C)(O)CO)sc1-c1cnc(N)c(O[C@H](C)c2cc(F)ccc2-n2nccn2)c1,-12.8
10,CN(C)C/C=C/C(=O)Nc1cccc(C(=O)Nc2ccc(Nc3nccc(-c4cccnc4)n3)cc2)c1,-7.5
11,NC[C@@](O)(c1ccc(Cl)cc1)c1ccc(-c2cn[nH]c2)cc1,-0.549

# Target: Phenylethanolamine N-methyltransferase (Homo sapiens) (UniProt P11086)
# Assay: as above
# Details: MTase-Glo luminescence, SAH detection, recombinant enzyme; measured here: PNMT max response; stronger effect = lower value
# Sequence of Phenylethanolamine N-methyltransferase (Homo sapiens) (P11086 whole entry, looked up): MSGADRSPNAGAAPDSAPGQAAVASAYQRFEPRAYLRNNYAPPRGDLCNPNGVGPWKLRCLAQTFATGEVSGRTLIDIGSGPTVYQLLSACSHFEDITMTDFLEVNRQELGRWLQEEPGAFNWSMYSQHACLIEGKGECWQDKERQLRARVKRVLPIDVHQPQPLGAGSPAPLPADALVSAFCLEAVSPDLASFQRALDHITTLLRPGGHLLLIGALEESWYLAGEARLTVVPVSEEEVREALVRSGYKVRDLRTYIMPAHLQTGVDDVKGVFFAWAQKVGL
row,SMILES,activity [%]
1,Cc1cc(=O)oc2c(C=O)c(O)ccc12,-37.6
2,C=C1C(=O)O[C@@H]2/C=C(\C)C(=O)/C=C/[C@](C)(O)C[C@@H](OC(=O)C(C)C)[C@@H]12,-0.934
3,CC(=O)OC/C=C(\C)C(CC1C(C)=C(OC(C)=O)C(=O)C2C(C)(C)C(O)CCC12C)OC(C)=O (centres undefined),-0.876
4,COc1cc2nc(N3CCC(N4CCCCC4)CC3)nc(NC3CCCCCC3)c2cc1OC,-35.6
5,COc1ccc(-c2cnc3ccc(NCc4ccc(S(N)(=O)=O)cc4)nn23)cc1OC,-27.8
6,COc1cc2c(cc1O)CC[C@H]1[C@@H]2CC[C@]2(C)[C@H](O)CC[C@@H]12,-7.82
7,CC(C)c1c2cc(-c3ccnc(NC4CCC(NC5CCOCC5)CC4)n3)ccc2nn1C (centres undefined),-25.7
8,CCN(CC)c1ccc2c(O)c(C=Nc3ccc(CC(=O)O)c(-c4c5c(nc6ccccc46)CCC(C(=O)NN)C5)c3)c(=O)oc2c1 (centres undefined),-22
9,Cc1nc([C@](C)(O)CO)sc1-c1cnc(N)c(O[C@H](C)c2cc(F)ccc2-n2nccn2)c1,-10.9
10,CN(C)C/C=C/C(=O)Nc1cccc(C(=O)Nc2ccc(Nc3nccc(-c4cccnc4)n3)cc2)c1,1.39
11,NC[C@@](O)(c1ccc(Cl)cc1)c1ccc(-c2cn[nH]c2)cc1,-0.0519
